Test results taken from PubChem BioAssay.
Active and inactive are the calls of the source. No rule for the calls is given here.

assay: inhibition of Brca1/Bard1 split-luciferase complementation, confirmation, counter-screen for Mdm2/MdmX interaction inhibitor project, luminescence, single concentration (AID 504668); settings: Brca1/Bard1 bimolecular luciferase complementation counterscreen, at 8 µM, stronger effect = higher value

Compound	inhibition
O=C(Nc1ccc(Br)c(C(F)(F)F)c1)c1ccc(C(F)(F)F)cc1	28.7% (active)
COC(=O)C1=C(C)NC(C)=C(C(=O)OC)C1c1ccccc1[N+](=O)[O-]	28% (active)
COc1ccc(N/N=C/c2c(C(=O)O)ccc3ccccc23)cc1	24.1% (active)
C#CCOCCOCCOCCNc1nc(N2CCN(C(=O)CCCCCCCCCCNC(=O)[C@H](CO)n3cc(CCCSC)nn3)CC2)nc(N2CCN(C(=O)CCCCCCCCCCNC(=O)[C@H](CCCCN)n3cc(C[C@@H](C)CC)nn3)CC2)n1	26.6% (active)
Cc1ccc(/C=C2\SC(=S)N(CCCC(=O)N3CCOCC3)C2=O)cc1	30.5% (active)
OC(c1cc(C(F)(F)F)nc2c(C(F)(F)F)cccc12)C1CCCCN1 (centres undefined)	35.8% (active)
O=C(CCS(=O)(=O)c1ccc(F)cc1)Nc1nc(-c2ccncc2)cs1	34.2% (active)
CC(=O)NC(c1cccs1)c1cc(F)c2cccnc2c1O (centres undefined)	30.4% (active)
Cc1ccc(S(=O)(=O)c2c(C)nn(C(C)(C)C)c2OC(=O)c2ccc(Br)o2)cc1	29.3% (active)
NC(=O)c1sc2nc3c(c(-c4ccco4)c2c1N)CCC3	24.9% (active)
Cc1ccccc1-c1cc(C(=O)Nc2nc3c(s2)CCCC3)c2ccccc2n1	34.9% (active)
Cn1c(/C=C/c2ccc(Br)cc2)c([N+](=O)[O-])c(=O)n(C)c1=O	23.9% (active)
O=S(=O)(CCSc1nc2ccccc2o1)c1nc2ccccc2s1	35.6% (active)
Cc1ccc(-c2oc3ccccc3c(=O)c2O)cc1	24.8% (active)
